Experimental data as given in PubChem BioAssay (NCATS).
Records with an inconclusive call do not appear. Active and inactive are the calls of the source. Unless noted, calls follow the shape of the dose curve; as a rule, active = well fitted curve in the direction sought with a large enough effect; inconclusive = small, poorly fitted or top-dose-only effect, or another doubt; inactive = no such curve, though single readings can be large; an effect the other way counts as inactive or inconclusive.

Key:
[1] = Cell Viability - BJ (AID 421; calls by dose curve;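 also: potency is read from the fitted curve at half-maximal effect; cells exposed to compound for 40 hours at 37 °C before readout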); conditions: BJ fibroblast viability, qHTS
In short: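 Luminescent ATP signal (CellTiter-Glo, 20 min at room temperature) served as the read-out of viable BJ cells after 40 hours of compound treatment. Responses were scaled between DMSO and 100 uM tamoxifen, and AC50 values were obtained by Hill modeling.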

[2] = Cell Viability - Jurkat (AID 426;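 active = dose-dependent loss of cell ATP signal giving a full or clear fitted curve, ranked by lower potency value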; also: potency is read from the fitted curve at half-maximal effect); conditions: qHTS
In short: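 Cells of the human T-cell leukemia line Jurkat (E6-1) are seeded at 5000 per well, treated with compound across a concentration range for 40 hours at 37 °C, then lysed with CellTiter-Glo; luminescence reports ATP.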

[3] = Cell Viability - Hek293 (AID 427;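 active = compounds whose dose-response curve shows a full or clear partial loss of cell viability, called from curve shape rather than a numeric limit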;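 also: potency is read from the fitted curve at half-maximal effect; cells exposed to compound for 40 hours at 37 °C before reading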); conditions: qHTS
In short: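 Luminescent ATP read-out (CellTiter-Glo, 20 min RT) after 40 hr compound exposure at 37 °C in complete medium. Signal normalized to DMSO (basal) and 100 uM tamoxifen (100% inhibition); concentration-response fitted with the standard Hill equation to give AC50.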

[4] = Cell Viability - HepG2 (AID 433; calls by dose curve;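 also: potency is read from the fitted curve at half-maximal effect; potency for ATP loss meaning cytotoxicity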); conditions: qHTS
In short: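 In this qHTS format, a 40 h, 37 °C compound incubation of HepG2 cells in complete medium precedes a 20 min CellTiter-Glo step at room temperature. Tamoxifen and doxorubicin serve as positive controls; Hill-equation fits yield AC50.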

[5] = Cell Viability - MRC5 (AID 434; calls by dose curve;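 also: potency is read from the fitted curve at half-maximal effect; potency reflects cytotoxicity seen as loss of intracellular ATP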); conditions: MRC5 lung fibroblast viability, qHTS
In short: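 ATP luminescence read-out (CellTiter-Glo, 20 min RT) after 40 hr, 37 °C compound exposure of 1500 MRC5 cells/well. Data normalized to DMSO (basal) and 100 uM tamoxifen (100% inhibition); AC50 from standard Hill equation.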

[6] = Cell Viability - SK-N-SH (AID 435; calls by dose curve;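 also: potency is read from the fitted curve at half-maximal effect; compound exposure lasted 40 h at 37 °C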); conditions: SK-N-SH neuroblastoma cell viability qHTS
In short: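 Human neuroblastoma line, 40 h exposure at 37 °C, ATP quantified via luciferase luminescence; DMSO and 100 uM tamoxifen define 0 and 100% inhibition for AC50 fitting.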

[7] = target: Mitogen-activated protein kinase 10 (Mus musculus) (UniProt Q61831); assay: JNK3 AlphaScreen Assay (AID 530; active = well fitted curve in either direction with a large enough effect, not every such curve was filed as active;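 also: kinase came from lysate of stimulated human HepG2 cells; signal reports phosphorylation of biotinylated GST-cJun 1-79 at Ser73 with 10 µM ATP; % is scaled to controls: 0 for no effect and ±100 for the full control effect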); conditions: JNK3 lysate, c-Jun phosphorylation; series mostly up to 57.1 µM
In short: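 Activity was read by AlphaScreen after JNK3-containing HepG2 lysate (cytokine pre-activated) phosphorylated biotinylated GST-cJun with 10 uM ATP at room temperature. Phospho-Ser73 cJun antibody with Protein-A acceptor beads provided detection.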

[8] = Cell Viability - N2a (AID 540); conditions: N2a mouse neuroblastoma cell viability; activity change, negative = cytotoxicity: at 92.2 µM (top of the series);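 also: plate controls were DMSO alone for no effect and tamoxifen control for full effect; nearly all actives have a fitted effect of over 45% in size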
In short: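 Cytotoxicity was scored as loss of cellular ATP in N2a cells, a mouse neuroblastoma line. Compounds are applied in a qHTS concentration series for 40 hr at 37 °C.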

[9] = Cell Viability - NIH 3T3 (AID 541); conditions: NIH 3T3 cell viability, qHTS; activity change, negative = cytotoxicity: at 92.2 µM (top of the series);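 also: plate controls were DMSO alone for no effect and tamoxifen positive control for full effect; nearly all actives have a fitted effect of over 25% in size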
In short: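 Cells seeded at 1000/well, rested 5 hr at 37 °C, then dosed and incubated 40 hr at 37 °C. CellTiter-Glo added, 20 min room temperature, luminescence read. AC50 by Hill fit.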

[10] = Cell Viability - HUV-EC-C (AID 542); conditions: HUV-EC-C endothelial cell viability, qHTS; series mostly up to 92.2 µM; also: % is scaled to controls: 0 for no effect and ±100 for the full control effect; nearly all actives have a fitted effect of over 35% in size
In short: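 Cells were seeded at 1000 per well and incubated 5 hr at 37 °C before compound addition. After 40 hr at 37 °C, CellTiter-Glo reagent was added for 20 min and luminescence read. AC50 values came from Hill-equation modelling.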

[11] = Cell Viability - H-4-II-E (AID 543); conditions: H-4-II-E rat hepatoma viability; series mostly up to 92.2 µM; also: % is scaled to controls: 0 for no effect and ±100 for the full control effect; nearly all actives have a fitted effect of over 35% in size
In short: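 Cells seeded at 1500 per well and rested 5 hr; compounds added; 40 hr incubation at 37 °C; CellTiter-Glo added, 20 min at room temperature; luminescence read. Hill-equation fits gave AC50.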

[12] = Cell Viability - SH-SY5Y (AID 544); conditions: SH-SY5Y neuroblastoma cell viability; viability change, negative = cytotoxic: at 92.2 µM (top of the series); also: nearly all actives have a fitted effect of over 55% in size
In short: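 Cells were plated at 1500 per well and allowed 5 hr at 37 °C. Compounds were added across a concentration range and incubated 40 hr at 37 °C. CellTiter-Glo was added for 20 min at room temperature before luminescence reading.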

[13] = Cell Viability - Renal Proximal Tubule (AID 545); conditions: renal proximal tubule cells viability, primary cells of rat origin; series mostly up to 91.7 µM; also: nearly all actives have a fitted effect of over 40% in size
In short: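 In this qHTS format, normal rat kidney-derived proximal tubule cells in complete culture medium receive compound titrations, then sit 40 hours at 37 °C before luciferase-based ATP quantitation; potency is reported as AC50 from concentration-response curves.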

[14] = Cell Viability - Mesenchymal (AID 546); conditions: mesenchymal cells viability, qHTS; series mostly up to 91.7 µM;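 also: cells exposed to compound for 40 hours before reading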
In short: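 Human renal mesenchymal cells (glomerulus-derived), 1000 cells/well, 5 hr 37 °C pre-incubation; compound 40 hr, 37 °C; CellTiter-Glo, 20 min RT; luminescence; AC50 via Hill equation.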

[15] = Cellular Toxicity (caspase-3) HepG2 (AID 654); conditions: HepG2 caspase-3 activation, luminescence; series mostly up to 92.2 µM;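 also: cells exposed to compound for 16 hours before reading; 0% = DMSO alone and 100% = caspase signal from 100 µM tamoxifen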
In short: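 Caspase 3/7 activation in HepG2 is measured as rising luminescence after a 16 hr treatment at 37 °C. Values are scaled between DMSO basal and 100 uM tamoxifen, and AC50 is fitted with the Hill equation.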

[16] = Cellular Toxicity (caspase-3) Jurkat (AID 655); conditions: Jurkat caspase-3 activation, luminescence; caspase-3 activation: at 92.2 µM (top of the series), DMSO = 0%, tamoxifen = 100%;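 also: cells exposed to compound for 16 h at 37 °C before reading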
In short: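 qHTS in human Jurkat T-cell leukemia line: 16 hr compound treatment at 37 °C, caspase-3/7 activity measured by Caspase-Glo luminescence. AC50 derived from Hill equation.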

[17] = Cellular Toxicity (caspase-3) HUV-EC-C (AID 656); conditions: HUV-EC-C cells, caspase-3 activation (apoptosis), vehicle = 0, 100 µM tamoxifen = 100%; series mostly up to 92.2 µM;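 also: cells exposed to compound for 16 h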
In short: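 Concentration-dependent caspase 3/7 induction was assessed in HUV-EC-C cells exposed for 16 hours. Data scaled between DMSO and tamoxifen (100 uM) controls.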

[18] = Cellular Toxicity (caspase-3) SHSY5Y (AID 657); conditions: SH-SY5Y caspase-3 activation, DMSO zero, 10 µM staurosporine = 100%; series mostly up to 91.7 µM;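 also: cells exposed to compound for 16 hours at 37 °C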
In short: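 Readout: caspase-cleaved peptide-aminoluciferin substrate driving luciferase light in SH-SY5Y neuroblastoma cells after 16 h treatment. Response normalized to DMSO and 10 uM staurosporine controls.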

[19] = Cellular Toxicity (caspase-3) BJ (AID 658); conditions: BJ fibroblasts, luminescence, normalized: DMSO 0%, staurosporine 100%; series mostly up to 91.7 µM
In short: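 qHTS, BJ fibroblasts, 1000 cells/well; 5 hr preincubation, 16 hr compound, 37 °C; Caspase-Glo 3/7 reagent, 1 hr RT; luminescence. DMSO = 0%, 10 uM staurosporine = 100%. Hill-equation AC50.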

[20] = Cellular Toxicity (caspase-3) MRC-5 (AID 659); conditions: MRC-5 cells, luminescence, normalized: DMSO 0%, 10 µM staurosporine 100%; series mostly up to 91.7 µM;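 also: cells exposed to compound for 16 h at 37 °C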
In short: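 MRC-5 fibroblasts, 1500/well; 16 h cpd, 37 °C; Caspase-Glo 3/7, 1 h RT; lumi read. Norm: DMSO = 0%, 10 uM staurosporine = 100%. Hill-fit AC50 from qHTS conc-response.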

Nc1nc2ccccc2[nH]1
inactive: Potency [1] > 92 µM | Potency [2] > 92 µM | Potency [3] > 92 µM | Potency [4] > 92 µM | Potency [5] > 92 µM | Potency [6] > 92 µM | outcome [7] | activity change, negative = cytotoxicity [8] -3.92% | Potency [9] | Potency [10] | Potency [11] | Potency [12] | Potency [13] | Potency [14] | Potency [15] | caspase-3 activation [16] 10.5% | outcome [17] | outcome [18] | outcome [19] | outcome [20]

CC(=O)Nc1cccc(N)c1
inactive: Potency [1] > 92 µM | Potency [2] > 92 µM | Potency [3] > 92 µM | Potency [4] > 92 µM | Potency [5] > 92 µM | Potency [6] > 92 µM | outcome [7] | activity change, negative = cytotoxicity [8] 5.61% | Potency [9] | Potency [10] | Potency [11] | Potency [12] | Potency [13] | Potency [14] | Potency [15] | caspase-3 activation [16] 1.66% | outcome [17] | outcome [18] | outcome [19] | outcome [20]

CC(C)=C1CCC(C)CC1=O (stereo not given)
inactive: Potency [1] > 92 µM | Potency [2] > 92 µM | Potency [3] > 92 µM | Potency [4] > 92 µM | Potency [5] > 92 µM | Potency [6] > 92 µM | outcome [7] | activity change, negative = cytotoxicity [8] -3.2% | Potency [9] | Potency [10] | Potency [11] | Potency [12] | Potency [13] | Potency [14] | Potency [15] | caspase-3 activation [16] -1.31% | outcome [17] | outcome [18] | outcome [19] | outcome [20]

O=[N+]([O-])c1ccc2nc[nH]c2c1
inactive: Potency [1] > 92 µM | Potency [2] > 92 µM | Potency [3] > 92 µM | Potency [4] > 92 µM | Potency [5] > 92 µM | Potency [6] > 92 µM | outcome [7] | activity change, negative = cytotoxicity [8] 4.31% | Potency [9] | Potency [10] | Potency [11] | Potency [12] | Potency [13] | Potency [14] | Potency [15] | caspase-3 activation [16] 0.964% | outcome [17] | outcome [18] | outcome [19] | outcome [20]

Cc1ccc2ccccc2c1[N+](=O)[O-]
inactive: Potency [1] > 92 µM | Potency [2] > 92 µM | Potency [3] > 92 µM | Potency [4] > 92 µM | Potency [5] > 92 µM | Potency [6] > 92 µM | outcome [7] | activity change, negative = cytotoxicity [8] -10.2% | Potency [9] | Potency [10] | Potency [11] | Potency [12] | Potency [13] | Potency [14] | Potency [15] | caspase-3 activation [16] -0.271% | outcome [17] | outcome [18] | outcome [19] | outcome [20]

Cc1ccc(C)cc1
inactive: Potency [1] > 92 µM | Potency [2] > 92 µM | Potency [3] > 92 µM | Potency [4] > 92 µM | Potency [5] > 92 µM | Potency [6] > 92 µM | outcome [7] | activity change, negative = cytotoxicity [8] -13.5% | Potency [9] | Potency [10] | Potency [11] | Potency [12] | Potency [13] | Potency [14] | Potency [15] | caspase-3 activation [16] 2.23% | outcome [17] | outcome [18] | outcome [19] | outcome [20]

Cc1ccc([N+](=O)[O-])c(N)c1
inactive: Potency [1] > 92 µM | Potency [2] > 92 µM | Potency [3] > 92 µM | Potency [4] > 92 µM | Potency [5] > 92 µM | Potency [6] > 92 µM | outcome [7] | activity change, negative = cytotoxicity [8] -4.55% | Potency [9] | Potency [10] | Potency [11] | Potency [12] | Potency [13] | Potency [14] | Potency [15] | caspase-3 activation [16] 1.25% | outcome [17] | outcome [18] | outcome [19] | outcome [20]

O=[N+]([O-])c1cc(C(F)(F)F)ccc1Cl
inactive: Potency [1] > 92 µM | Potency [2] > 92 µM | Potency [3] > 92 µM | Potency [4] > 92 µM | Potency [5] > 92 µM | Potency [6] > 92 µM | outcome [7] | activity change, negative = cytotoxicity [8] 4.62% | Potency [9] | Potency [10] | Potency [11] | Potency [12] | Potency [13] | Potency [14] | Potency [15] | caspase-3 activation [16] 0.364% | outcome [17] | outcome [18] | outcome [19] | outcome [20]

N#CC1(O)CCCCC1
inactive: Potency [1] > 92 µM | Potency [2] > 92 µM | Potency [3] > 92 µM | Potency [4] > 92 µM | Potency [5] > 92 µM | Potency [6] > 92 µM | outcome [7] | activity change, negative = cytotoxicity [8] 14.1% | Potency [9] | Potency [10] | Potency [11] | Potency [12] | Potency [13] | Potency [14] | Potency [15] | caspase-3 activation [16] 1.9% | outcome [17] | outcome [18] | outcome [19] | outcome [20]

NC(=O)c1cccc([N+](=O)[O-])c1
inactive: Potency [1] > 92 µM | Potency [2] > 92 µM | Potency [3] > 92 µM | Potency [4] > 92 µM | Potency [5] > 92 µM | Potency [6] > 92 µM | outcome [7] | activity change, negative = cytotoxicity [8] -1.6% | Potency [9] | Potency [10] | Potency [11] | Potency [12] | Potency [13] | Potency [14] | Potency [15] | caspase-3 activation [16] -0.315% | outcome [17] | outcome [18] | outcome [19] | outcome [20]
